Structures are written as SMILES. Where “and” joins values, the source holds several entries; their conditions need not be identical. Identical values can stand only once. Compounds without any hit were thinned out: in the full panel of roughly 83,000, 20% have a hit.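 Negative percent growth values reflect cell death: -40 means 40% of the cells present at the start died, and -100 means all died.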 Where a structure was tested more than once in an assay, its records may differ in their call. Calls of active or inactive are those of the source. Rule for the calls: active = growth percent below 10; inactive = the rest.

The assay concerns HL-60(TB) leukemia. The assay can be described thus: NCI-60 one-dose screen, 48 h (100 = growth as untreated, 0 = no growth, -100 = all killed). The settings on record: 10 µM unless noted.
Regarding `CNCCCNCCCCNCCCN1C(=O)c2ccc3c4c(ccc(c24)C1=O)C(=O)N(CCCNCc1ccccc1OC)C3=O`, the growth is 23% (inactive). On to `CN1CCN(CCC=C2c3ccccc3Sc3ccc(S(=O)(=O)N(C)C)cc32)CC1`, for which the growth was 91.3% (inactive) and 80.6% (inactive). Next, `Cc1ccc(NC(=O)CN2CCOCC2)cc1Cl`: 74.2% (inactive). Turning to `COc1ccc(-c2nn(-c3ccccc3)cc2/C=C2/SC(=S)N(C)C2=O)cc1`, the growth is 95.8% (inactive). For the compound `Cc1cccc(/C=C\C(=O)c2ccc(Cl)cc2)c1`, the growth was 90.1% (inactive) and 61.3% (inactive). As for `Cc1cc(C)nc(NS(=O)(=O)c2ccc(Nc3nc4nc(NCc5ccccc5)nc(-c5ccc(O)cc5)c4c(=O)[nH]3)cc2)n1`, the growth was 1.48% (active). Turning to `Nc1ncnc2c1ncn2C1CC(O)C(CO)O1` (stereo unspecified), the growth was 79.7% (inactive) and 95.3% (inactive). In the case of `Cc1c2ccccc2c(C)c2c1ccc1ccccc12`, the growth was 69.9% (inactive).

For `N#Cc1c(-c2ccc(Cl)cc2)cc(-c2cc3ccccc3o2)nc1SCC(=O)c1ccc(Cl)cc1`, the growth was 123% (inactive). For the compound `Cc1ccc(S(=O)(=O)Nc2nc3ccccc3nc2Nc2ccc3nsnc3c2)cc1`, the growth was 45.4% (inactive) and 37.2% (inactive). In the case of `O=C1COCCN1c1ccc(Nc2nc(Cl)nc(OCc3cn(Cc4ccccc4)nn3)n2)cc1`, the growth is 40.3% (inactive). For the compound `COC(=O)Nc1nc2ccc(C(=O)c3ccccc3)cc2[nH]1`, the growth is 7.13% (active) and -59.3% (active) and -3.38% (active).

On to `C=CC[N+]1(CC)CCN=C1CCCCCCCCCCCCCCCCC` (stereo unspecified), for which the growth was -59.5% (active). As for `CCN1CCN(c2cc(C(=O)Nc3nc(-c4cc(OC)c(OC)c(OC)c4)cs3)cc(C(F)(F)F)c2)CC1`, the figure is 41.4% (inactive); as for `COC(=O)c1ccc(CSc2nnc(-c3c(C)nc4ccc(C)cn34)o2)cc1`, 97.5% (inactive). Next, `O=C1CCC(N2Cc3c(C#CCCCNC(=O)c4cc5c(o4)C(=O)c4ccccc4C5=O)cccc3C2=O)C(=O)N1` (stereo unspecified): -1.27% (active); `CSc1nc2c(c(=O)[nH]1)N=C1c3ccccc3C(=O)C1C(c1ccccc1)N2` (stereo unspecified): -34.8% (active); `CC1=C(/C=C/C(C)=C/C=C/C(C)=C/C=N/NC(=S)NC(=S)N/N=C/C=C(C)/C=C/C=C(C)/C=C/C2=C(C)CCCC2(C)C)C(C)(C)CCC1`: 11.7% (inactive) and -28.1% (active). Take `CCCCCn1sc(=O)n(Cc2ccc(CNC(=O)C(C)c3ccc(CC(C)C)cc3)cc2)c1=O` (stereo unspecified): the growth is 102% (inactive) and -34.5% (active). As to `CCOC(=O)c1c2c(n3cccc(F)c13)C(=O)c1ncccc1C2=O`, the growth is -25.8% (active).

As to `COC(=O)C(=C\c1ccc2c(c1)OCO2)/C(=C/c1ccc2c(c1)OCO2)C(=O)OC`, the growth is 112% (inactive).

With `c1ccc(NCc2ccc3c(c2)OCO3)cc1`, the growth is 94.6% (inactive) and 96.1% (inactive). As to `COc1ccc(/C=C2\COc3ccc(O)c(O)c3C2=O)cc1`, the growth was -5.92% (active). As for `N#Cc1ccc(OC(=O)Nc2cc(Cl)cc(Cl)c2)cc1`, the figure is -0.568% [100 µM] (active); as for `CCOC(=S)SCc1ccc(Cl)cc1`, 65.8% (inactive). As for `OCC1OC(n2cnc3c(=S)nc[nH]c32)C(O)C1O` (stereo unspecified), the growth is 120% (inactive) and 50.9% (inactive).

Turning to `O[C@H](c1cc(C(F)(F)F)nc2c(C(F)(F)F)cccc12)[C@@H]1CCCCN1`, the growth was 52.8% (inactive) and 50.7% (inactive).

With `O=C(c1ccc(Cl)cc1Cl)N1CCOCC1`, the growth is 105% (inactive). For the compound `CCOC(=O)NC(N)=O`, the growth was 92.4% (inactive). Consider `CCOC(=O)C1(Cc2ccccc2)CCN(Cc2cccc(OC)c2O)CC1`, for which the growth was -11.6% (active).

Take `O=C(O)CNC(=O)C1(N2C(=O)c3ccccc3C2=O)CCCC1`: the growth was 90.6% (inactive). Regarding `CNc1cc2nc3cc(NC)c(C)cc3cc2cc1C`, the growth was 18.9% (inactive). Regarding `CC(=O)N1N=C(c2ccc(Nc3nc(Nc4ccccc4)nc(Nc4ccccc4)n3)cc2)CC1c1cccc([N+](=O)[O-])c1` (stereo unspecified), the growth is 94.8% (inactive). Regarding `O=C(/C=C/c1ccc(Cl)cc1)c1ccc(Br)cc1`, the growth is 81.4% (inactive). As to `Cc1cc2c(O)c(-c3cc(Cl)ccc3Cl)c3sc(=O)oc3c2cc1C`, the growth was 64.1% (inactive).

On to `O=C1C(=O)c2ccccc2C(O)=C1CC=C(Cl)Cl`, for which the growth was 31.3% (inactive) and 44.6% (inactive).
